The results in this text go back to PubChem BioAssay (EPA / NIEHS).

Records with an inconclusive call do not appear. The source made the active and inactive calls. Rule for the calls: active = hit-call score of the fitted dose curve at least 0.9, where 1 is the maximum; inconclusive = response in the unintended direction; inactive = score below 0.9.

The target of assay [1] is guinea pig Sigma Receptor, Non-selective Binding, SIGMAR1 (gene 100135589) (UniProt Q60492). Briefly: NVS_OR_gSIGMA_NonSelective: NovaScreen (NVS) Nuclear Receptor Binding Assay for guinea pig Sigma Receptor, Non-selective Binding (AID 2283367). The method in brief: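 Guinea pig brain membranes, cell-free radioligand binding; read 1 h after dosing by filter-based scintillation counting. Loss of signal vs DMSO baseline taken as displacement. Primary screen single concentration 25 uM in duplicate; actives retested in concentration series.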

Assay [2] addresses rat Androgen Receptor (AR), Ar (gene 24208) (UniProt P15207). Briefly: NVS_NR_rAR: NovaScreen (NVS) Nuclear Receptor Binding Assay for rat Androgen Receptor (AR) (AID 2283366). The method in brief:
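Cell-free radioligand binding on extracts of prostate from testosterone-pretreated rats, read by filter-based scintillation counting 18 h after dosing. Loss of bound signal fitted positively versus DMSO; primary screen in duplicate at 25 uM, actives followed up in concentration series.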

In assay [3] the target is human Adenosine Transporter (Adot), SLC29A1 (gene 2030) (UniProt Q99808). Briefly: NVS_TR_hAdoT: NovaScreen (NVS) Transporter Assay for human Adenosine Transporter (Adot) (AID 2283368). The method in brief:
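U937-derived membranes, cell-free radioligand binding, filter scintillation 1 h after dosing. 25 uM duplicate screen; hits (e.g. 30% inhibition) run in concentration-response up to 50 uM; loss of signal versus DMSO.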

Assay [4] relates to guinea pig Dopamine Transporter (DAT), gene 100714898. Briefly: NVS_TR_gDAT: NovaScreen (NVS) Transporter Assay for guinea pig Dopamine Transporter (DAT) (AID 2283369).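 Note: active compounds lower bound radioligand signal relative to DMSO.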 The method in brief:
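Cell-free striatal membrane prep (guinea pig), 2 h exposure, filtration + scintillation readout of radioligand binding. Single-point 25 uM duplicate; actives rerun singleton, top conc 50 uM.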

Assay [5] has as its target Peroxisome proliferator-activated receptor gamma (Homo sapiens) (UniProt P37231). The assay is described as follows: NVS_NR_hPPARg: NovaScreen (NVS) Nuclear Receptor Binding Assay for human Peroxisome Proliferator-activated Receptor gamma (PPARg) (AID 2283370). Summed up: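 FP read-out, 2 h post-dose, cell-free extracted receptor protein. Signal loss vs DMSO negative control = binding activity. Single-conc duplicate HTS at 25 uM; concentration-response follow-up for actives.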

In assay [6] the target is human Serotonin Transporter (SERT), SLC6A4 (gene 6532) (UniProt P31645). Briefly: NVS_TR_hSERT: NovaScreen (NVS) Transporter Assay for human Serotonin Transporter (SERT) (AID 2283372). The method in brief:
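Radioligand binding to native SERT in human platelet membranes, read by filter-based scintillation counting 1 h after dosing. Primary screen in duplicate at 25 uM; actives followed up in concentration series; loss of signal versus DMSO baseline.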

The target in assay [7] is human Dopamine Transporter (DAT), SLC6A3 (gene 6531) (UniProt Q01959). Briefly: NVS_TR_hDAT: NovaScreen (NVS) Transporter Assay for human Dopamine Transporter (DAT) (AID 2283374).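 Note: activity means loss of bound radioligand signal relative to DMSO.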 Summed up: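 Cell-free radioligand binding to extracted human DAT protein, read 1 h after dosing by filter-based scintillation counting. Loss of specific binding scored against DMSO baseline; primary screen in duplicate at 25 uM, actives then run in concentration series.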

Assay [8] deals with rat Serotonin Transporter (SERT), Slc6a4 (gene 25553) (UniProt P31652). The assay is described as follows: NVS_TR_rSERT: NovaScreen (NVS) Transporter Assay for rat Serotonin Transporter (SERT) (AID 2283375). The method in brief: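 Radioligand displacement, filter scintillation readout; rat forebrain membrane prep, 1 h post-dose. Single-conc 25 uM duplicate screen, then concentration-response on actives. Loss of signal vs DMSO baseline.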

Assay [9] addresses human Norepinephrine Transporter (NET), SLC6A2 (gene 6530) (UniProt P23975). The assay is described as follows: NVS_TR_hNET: NovaScreen (NVS) Transporter Assay for human Norepinephrine Transporter (NET) (AID 2283377).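 Note: cell-free membrane protein extracted from CHO cells expressing human NET.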 The method in brief:
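Radioligand binding to human NET in cell-free CHO-derived protein preparations, read by filter-based scintillation counting 1 hour after dosing. Loss of signal versus DMSO baseline indicated displacement; primary screening in duplicate at 25 uM, actives then titrated.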

In assay [10] the test system is rat Norepinephrine Transporter (NET), gene 83511. Briefly: NVS_TR_rNET: NovaScreen (NVS) Transporter Assay for rat Norepinephrine Transporter (NET) (AID 2283373). Summed up:
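Rat forebrain membranes; radioligand binding measured by filter-based scintillation counting 1 hour after dosing. Loss of specific binding versus DMSO baseline scored; primary screen in duplicate at 25 uM, actives followed up in concentration series.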

Chain of rat Serotonin Transporter (SERT), Slc6a4 (gene 25553) (P31652 whole entry, looked up): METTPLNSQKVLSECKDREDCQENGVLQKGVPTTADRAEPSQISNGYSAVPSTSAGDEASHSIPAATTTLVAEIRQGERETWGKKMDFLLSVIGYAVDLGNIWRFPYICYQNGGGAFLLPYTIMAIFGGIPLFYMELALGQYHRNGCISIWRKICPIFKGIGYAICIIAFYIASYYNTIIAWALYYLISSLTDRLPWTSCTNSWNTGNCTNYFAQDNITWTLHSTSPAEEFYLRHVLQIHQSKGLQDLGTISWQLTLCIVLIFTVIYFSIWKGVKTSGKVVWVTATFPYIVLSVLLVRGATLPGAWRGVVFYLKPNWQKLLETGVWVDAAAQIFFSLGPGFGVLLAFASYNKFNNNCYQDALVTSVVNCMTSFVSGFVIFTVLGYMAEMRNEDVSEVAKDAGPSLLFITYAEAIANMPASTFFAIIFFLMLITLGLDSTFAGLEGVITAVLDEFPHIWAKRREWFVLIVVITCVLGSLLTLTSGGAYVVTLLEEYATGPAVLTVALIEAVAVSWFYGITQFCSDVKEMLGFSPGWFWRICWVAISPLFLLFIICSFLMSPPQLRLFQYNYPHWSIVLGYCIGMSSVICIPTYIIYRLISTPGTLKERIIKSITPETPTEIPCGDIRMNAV
Chain of human Adenosine Transporter (Adot), SLC29A1 (gene 2030) (Q99808 whole entry, looked up): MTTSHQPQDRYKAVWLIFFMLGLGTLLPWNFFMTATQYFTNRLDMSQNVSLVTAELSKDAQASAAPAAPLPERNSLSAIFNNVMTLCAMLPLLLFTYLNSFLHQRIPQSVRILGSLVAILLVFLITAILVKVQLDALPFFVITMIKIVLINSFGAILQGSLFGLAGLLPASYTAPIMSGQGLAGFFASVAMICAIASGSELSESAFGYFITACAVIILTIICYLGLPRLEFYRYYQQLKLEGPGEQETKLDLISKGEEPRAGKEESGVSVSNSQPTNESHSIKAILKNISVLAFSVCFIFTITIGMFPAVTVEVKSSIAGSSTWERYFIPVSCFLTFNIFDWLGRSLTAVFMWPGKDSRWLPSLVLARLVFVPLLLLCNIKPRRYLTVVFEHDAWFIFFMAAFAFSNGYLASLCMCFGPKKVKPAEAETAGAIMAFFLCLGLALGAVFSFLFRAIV
Chain of human Norepinephrine Transporter (NET), SLC6A2 (gene 6530) (P23975 whole entry, looked up): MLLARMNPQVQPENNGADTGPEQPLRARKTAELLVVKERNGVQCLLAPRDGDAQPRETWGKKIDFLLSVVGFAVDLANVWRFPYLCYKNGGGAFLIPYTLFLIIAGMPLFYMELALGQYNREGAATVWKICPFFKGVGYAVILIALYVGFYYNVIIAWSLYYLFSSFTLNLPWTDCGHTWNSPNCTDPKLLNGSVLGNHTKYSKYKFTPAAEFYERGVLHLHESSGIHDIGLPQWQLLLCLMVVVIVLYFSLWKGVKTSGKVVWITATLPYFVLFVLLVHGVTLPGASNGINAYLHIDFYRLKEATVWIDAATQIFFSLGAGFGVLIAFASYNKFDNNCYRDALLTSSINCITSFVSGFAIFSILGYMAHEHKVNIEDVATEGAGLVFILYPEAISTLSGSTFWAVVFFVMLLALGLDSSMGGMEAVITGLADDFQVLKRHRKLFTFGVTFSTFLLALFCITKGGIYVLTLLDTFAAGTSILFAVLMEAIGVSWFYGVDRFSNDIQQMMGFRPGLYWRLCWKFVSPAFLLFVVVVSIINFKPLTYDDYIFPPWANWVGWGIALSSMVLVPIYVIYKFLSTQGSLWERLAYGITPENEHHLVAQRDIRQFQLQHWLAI
Chain of Peroxisome proliferator-activated receptor gamma (Homo sapiens) (P37231 whole entry, looked up): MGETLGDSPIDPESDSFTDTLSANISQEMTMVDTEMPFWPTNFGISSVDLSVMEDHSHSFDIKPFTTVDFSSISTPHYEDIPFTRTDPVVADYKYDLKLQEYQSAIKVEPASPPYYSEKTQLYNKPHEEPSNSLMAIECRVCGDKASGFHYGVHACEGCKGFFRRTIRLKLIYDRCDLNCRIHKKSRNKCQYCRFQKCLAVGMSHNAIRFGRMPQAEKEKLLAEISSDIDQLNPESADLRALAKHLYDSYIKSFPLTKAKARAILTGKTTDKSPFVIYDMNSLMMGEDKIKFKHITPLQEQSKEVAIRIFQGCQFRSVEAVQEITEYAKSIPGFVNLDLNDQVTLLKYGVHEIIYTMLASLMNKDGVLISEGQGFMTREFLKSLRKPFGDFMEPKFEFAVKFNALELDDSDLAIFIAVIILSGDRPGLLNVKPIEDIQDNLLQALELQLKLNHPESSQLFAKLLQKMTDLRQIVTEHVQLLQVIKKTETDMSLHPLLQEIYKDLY
Chain of human Dopamine Transporter (DAT), SLC6A3 (gene 6531) (Q01959 whole entry, looked up): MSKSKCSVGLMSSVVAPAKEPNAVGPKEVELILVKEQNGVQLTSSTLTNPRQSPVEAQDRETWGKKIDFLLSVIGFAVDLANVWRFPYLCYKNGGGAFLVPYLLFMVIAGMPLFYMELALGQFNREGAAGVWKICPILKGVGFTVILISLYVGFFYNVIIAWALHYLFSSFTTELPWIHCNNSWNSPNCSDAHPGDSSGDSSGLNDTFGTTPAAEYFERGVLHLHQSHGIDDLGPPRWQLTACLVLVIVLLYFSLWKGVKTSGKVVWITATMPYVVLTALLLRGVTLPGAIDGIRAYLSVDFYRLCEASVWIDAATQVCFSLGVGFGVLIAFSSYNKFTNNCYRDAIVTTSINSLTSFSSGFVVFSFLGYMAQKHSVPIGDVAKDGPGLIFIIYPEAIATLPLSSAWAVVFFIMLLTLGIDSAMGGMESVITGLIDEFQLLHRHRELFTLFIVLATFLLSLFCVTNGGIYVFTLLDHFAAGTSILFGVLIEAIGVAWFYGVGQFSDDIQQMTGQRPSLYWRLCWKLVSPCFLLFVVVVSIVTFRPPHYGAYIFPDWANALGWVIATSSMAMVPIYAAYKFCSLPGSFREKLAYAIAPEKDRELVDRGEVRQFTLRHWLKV
Chain of human Serotonin Transporter (SERT), SLC6A4 (gene 6532) (P31645 whole entry, looked up): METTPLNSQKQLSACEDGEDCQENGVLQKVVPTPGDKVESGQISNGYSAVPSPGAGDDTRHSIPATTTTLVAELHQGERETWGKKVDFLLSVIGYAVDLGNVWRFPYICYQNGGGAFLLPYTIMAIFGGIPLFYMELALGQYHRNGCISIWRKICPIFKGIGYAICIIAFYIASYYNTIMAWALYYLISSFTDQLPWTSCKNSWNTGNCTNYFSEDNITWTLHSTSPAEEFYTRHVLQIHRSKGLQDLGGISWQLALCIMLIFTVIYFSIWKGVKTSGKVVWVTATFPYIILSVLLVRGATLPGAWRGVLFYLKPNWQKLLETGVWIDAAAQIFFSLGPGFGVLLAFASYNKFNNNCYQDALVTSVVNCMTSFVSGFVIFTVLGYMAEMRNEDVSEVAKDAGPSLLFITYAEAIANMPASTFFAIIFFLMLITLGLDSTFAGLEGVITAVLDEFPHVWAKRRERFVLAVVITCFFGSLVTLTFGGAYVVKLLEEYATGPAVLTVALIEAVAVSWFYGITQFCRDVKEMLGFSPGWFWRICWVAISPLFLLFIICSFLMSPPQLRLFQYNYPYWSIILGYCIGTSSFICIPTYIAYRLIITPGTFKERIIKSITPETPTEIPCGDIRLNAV
Chain of guinea pig Sigma Receptor, Non-selective Binding, SIGMAR1 (gene 100135589) (Q60492 whole entry, looked up): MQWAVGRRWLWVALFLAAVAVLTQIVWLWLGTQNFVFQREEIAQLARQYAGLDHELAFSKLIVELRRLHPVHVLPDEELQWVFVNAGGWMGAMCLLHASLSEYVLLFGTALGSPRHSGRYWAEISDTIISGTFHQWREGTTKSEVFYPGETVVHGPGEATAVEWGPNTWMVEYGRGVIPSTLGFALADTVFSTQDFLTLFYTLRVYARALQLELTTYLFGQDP
Chain of rat Androgen Receptor (AR), Ar (gene 24208) (P15207 whole entry, looked up): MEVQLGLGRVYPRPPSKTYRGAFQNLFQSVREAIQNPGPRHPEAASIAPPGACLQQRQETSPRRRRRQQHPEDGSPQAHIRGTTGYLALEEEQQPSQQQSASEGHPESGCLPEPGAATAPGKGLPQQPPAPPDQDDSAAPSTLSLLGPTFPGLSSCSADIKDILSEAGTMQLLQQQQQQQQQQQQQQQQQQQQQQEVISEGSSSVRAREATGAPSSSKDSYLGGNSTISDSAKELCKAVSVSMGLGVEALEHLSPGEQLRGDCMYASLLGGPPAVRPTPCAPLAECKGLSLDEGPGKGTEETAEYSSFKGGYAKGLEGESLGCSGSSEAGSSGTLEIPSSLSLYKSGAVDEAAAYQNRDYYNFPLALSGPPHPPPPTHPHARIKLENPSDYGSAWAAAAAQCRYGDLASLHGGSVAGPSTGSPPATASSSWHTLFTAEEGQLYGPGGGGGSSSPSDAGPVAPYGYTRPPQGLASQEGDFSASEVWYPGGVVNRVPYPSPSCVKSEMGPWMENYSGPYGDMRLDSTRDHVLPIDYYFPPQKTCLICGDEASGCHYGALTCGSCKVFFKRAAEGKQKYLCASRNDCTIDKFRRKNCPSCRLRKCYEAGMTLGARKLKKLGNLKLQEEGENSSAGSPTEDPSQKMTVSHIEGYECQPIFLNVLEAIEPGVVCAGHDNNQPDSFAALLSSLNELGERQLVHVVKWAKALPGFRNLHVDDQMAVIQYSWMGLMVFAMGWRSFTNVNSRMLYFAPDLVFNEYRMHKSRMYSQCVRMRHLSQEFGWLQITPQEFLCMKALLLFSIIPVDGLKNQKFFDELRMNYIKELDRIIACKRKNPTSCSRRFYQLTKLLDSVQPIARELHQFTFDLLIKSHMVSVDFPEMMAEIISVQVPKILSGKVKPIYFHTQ

Consider `CN(C)c1ccc(Cc2ccc(N(C)C)cc2)cc1`, for which, in [1], the AC50 is 5.19 µM (active).

`CCOc1cccc(-n2cc(C(=O)N3CCN(c4cc(C(=O)O)c5ccccc5c4)CC3)nc2-c2ccc(C)cc2)c1`: the AC50 is 13.5 µM (active) in [2]; 14.8 µM (active) in assay [3]; 23.8 µM (active) in assay [4]; 34.2 µM (active) in assay [6]; 8.21 µM (active) in [7]; 14.7 µM (active) in [8]. Further, the AC50 in [9] was 13.7 µM (active). In addition, in assay [5], the result was inactive.

As to `CN(C)c1ccc(N=NS(=O)(=O)O)cc1`, in assay [4], the AC50 was 27.1 µM (active).

Take `CC[C@H]1CC[C@H](NCc2cc3c(cc2OC)[C@H]2C[C@H]2C(=O)N3C)[C@H](c2ccccc2)N1`: the concentration at half-maximal activity (AC50) in assay [1] was 10.9 µM (active); in [10] it was 25 µM (active); in assay [9] it was 11.3 µM (active).

As for `CCN(C(=O)c1cc(C)cc(OC[C@H](C)Nc2ccncc2)c1)C(C)C`, in assay [1], the AC50 is 6.22 µM (active). Also, the result in assay [5] was inactive.

Turning to `Cc1ccc(C)c(O)c1`, in assay [1], the half-maximal activity concentration (AC50) is 8.63 µM (active).

Take `O=C(OC[C@H]1O[C@@H](OC(=O)c2cc(O)c(O)c(OC(=O)c3cc(O)c(O)c(O)c3)c2)[C@H](OC(=O)c2cc(O)c(O)c(OC(=O)c3cc(O)c(O)c(O)c3)c2)[C@@H](OC(=O)c2cc(O)c(O)c(OC(=O)c3cc(O)c(O)c(O)c3)c2)[C@@H]1OC(=O)c1cc(O)c(O)c(OC(=O)c2cc(O)c(O)c(O)c2)c1)c1cc(O)c(O)c(OC(=O)c2cc(O)c(O)c(O)c2)c1`: the AC50 is 3.15 µM (active) in assay [3] and 2.65 µM (active) in assay [7]. The result in assay [4] was inactive.

With `CCC(C)(C)C(=O)O[C@H]1C[C@@H](C)C=C2C=C[C@H](C)[C@H](CC[C@@H]3C[C@@H](O)CC(=O)O3)[C@H]21`, the half-maximal activity concentration (AC50) in [3] and in assay [7] was 25 µM (active) in each case. Also, the outcome in assay [5] and in assay [9] was inactive.

On to `O=c1[nH]c2ccc(S(=O)CCN3CCC(Cc4ccc(F)cc4)CC3)cc2o1` (stereo not given), for which the AC50 in assay [1] was 0.339 µM (active); in assay [4], 6.75 µM (active); in [7], 3.16 µM (active); in assay [8], 0.403 µM (active); in assay [9] it was 2.28 µM (active). In addition, the compound was called inactive in [5].

Consider `Cn1c(=O)cc(Oc2ccc(F)cc2F)c2cnc(NCC(C)(C)O)nc21`, for which, in assay [1], the call was inactive. The AC50 was 25 µM (active) in [3], 32.4 µM (active) in assay [5] and 4.35 µM (active) in assay [9].

In the case of `CCOC(=O)COc1ccc2c(c1)CC(NCC(O)c1cccc(Cl)c1)CC2` (stereo not given), the call in [1], in [6] and in assay [10] was inactive. The concentration at half-maximal activity (AC50) is 10.6 µM (active) in [4], 0.124 µM (active) in assay [7], 4.63 µM (active) in assay [8] and 0.312 µM (active) in [9].

`CC(C)CCCCCCCOC(=O)CCCCC(=O)OCCCCCCCC(C)C`: the compound was classed as inactive in [1] and in [9]. For the same compound, the concentration at half-maximal activity (AC50) in [7] is 25 µM (active).

As to `CC(C)CC(C)(O)C#CC(C)(O)CC(C)C` (stereo not given), the AC50 in [1] was 15 µM (active).

For `Cc1ccc(N)cc1O`, the outcome in assay [3] was inactive.

For the compound `CCc1cc(SCc2sc(-c3ccc(C(F)(F)F)cc3)nc2CN2CCN(c3ccc(OC)cc3)CC2)ccc1OCC(=O)O`, the AC50 is 10.8 µM (active) in [3]; 15.2 µM (active) in [4]; 7.42 µM (active) in assay [5]; 13.9 µM (active) in assay [7]; 4.89 µM (active) in assay [9].

For the compound `CCCCC(CC)COC(=O)CCCCCCCCC(=O)OCC(CC)CCCC` (stereo not given), the AC50 in assay [3] is 39.9 µM (active).

`CNS(=O)(=O)c1cc(C(=O)N2CCC(CCN3C4CCC3CC(n3c(C)nc5ccccc53)C4)(c3cccc(F)c3)CC2)c(Cl)cc1F` (stereo not given): in assay [5], the outcome was inactive. The figures for the AC50 in assay [7], in assay [8] and in [9] were 8.74 µM (active), 8.93 µM (active) and 2.25 µM (active), respectively.

Regarding `Nc1ccc(Nc2ccccc2)cc1`, the results for the AC50 in assay [4], in [7] and in [9] were 25 µM (active), 7.42 µM (active) and 6.87 µM (active), respectively.

With `CC(=O)OCCC(C)C`, the compound was called inactive in [4], in [7] and in [9].

For the compound `CC(C)CCO`, the outcome in assay [7] was inactive.

`CC(C)=CCC/C(C)=C\CO`: the compound was classed as inactive in assay [5].

As for `CC(C)=CCCC(C)CCO` (stereo not given), the outcome in [5] was inactive.

As to `CC(C)c1cccc(C(C)C)c1N1C(=O)c2ccc(O)cc2C1=O`, in [5], the AC50 was 16.1 µM (active).

For `C=CC(=C)CCC=C(C)C`, the outcome in assay [5] was inactive.

In the case of `O=C(NS(=O)(=O)/C=C/c1ccccc1)c1ccc(F)cc1Cl`, in assay [5], the AC50 was 39.6 µM (active).

Take `COC(=O)c1c(Cl)c(Cl)c(C(=O)OC)c(Cl)c1Cl`: the compound was called inactive in assay [5].

In the case of `O=C(O)c1cc(N=Nc2ccc(S(=O)(=O)Nc3ccccn3)cc2)ccc1O`, the compound was called inactive in assay [5].

For the compound `Cc1c(-c2cccnc2)c2ccccc2n1CCCCC(=O)O`, the compound was classed as inactive in assay [5].

Take `CC1(C)C(=O)N(Br)C(=O)N1Br`: the call in assay [5] was inactive.

As to `Cn1cnc([N+](=O)[O-])c1Sc1ncnc2nc[nH]c12`, the compound was called inactive in assay [5].

With `CCn1nc(Cc2ccccc2)cc1C1CCN(C[C@H]2C[C@H](N(C)[C@@H](C(=O)O)C(C)C)C[C@@H]2c2cccc(F)c2)CC1`, the AC50 was 13.8 µM (active) in assay [4], 9.06 µM (active) in assay [7] and 11 µM (active) in assay [9].

As for `COCCOCCOCCOC`, in [8], the outcome was inactive.

In the case of `Clc1nc(Cl)c(Cl)c(Cl)c1Cl`, in [5], the compound was classed as inactive.

As to `COc1ccc2sc(C(=O)Nc3nnn[nH]3)c(OC(C)C)c2c1`, the half-maximal activity concentration (AC50) in assay [5] is 5.14 µM (active). For the same compound, the outcome in [9] was inactive.

As to `O=C1CCC(N2C(=O)c3ccccc3C2=O)C(=O)N1` (stereo not given), the call in assay [9] was inactive.

For the compound `COc1ccc(/C=C/S(=O)(=O)NC(=O)c2ccc(C)cc2Cl)cc1`, the half-maximal activity concentration (AC50) in assay [5] was 41.3 µM (active).

Regarding `CCCCC(CC)COC(=O)c1ccc(C(=O)OCC(CC)CCCC)cc1` (stereo not given), in [5], the result was inactive.

Turning to `CCCC(=O)OCC`, the outcome in assay [7] was inactive.

Turning to `CNCc1ccc(NC(=O)c2c[nH]c3c2C(=O)CCC3)cc1`, the AC50 in assay [5] was 5.18 µM (active); in [7] it was 13.8 µM (active); in assay [8] it was 25 µM (active).

On to `COCCOc1cc2cc(C(=O)NC3CCN(C(C)C)CC3)n(CC(=O)Nc3ccc(Cl)cn3)c2cn1`, for which the AC50 was 15.4 µM (active) in [6] and 5.89 µM (active) in assay [9].

For the compound `CC(C)=CCC/C(C)=C/CO`, in [5], the outcome was inactive.

`Oc1ccc2c(c1)-c1ccccc1C2`: in assay [5], the compound was classed as inactive. In addition, the half-maximal activity concentration (AC50) in assay [7] was 10.9 µM (active); in assay [9], 9.7 µM (active).

Consider `CC/C(=C\C(=N/O)C(N)=O)C(C)[N+](=O)[O-]` (stereo not given), for which the compound was classed as inactive in assay [5] and in assay [7].

As for `CC(C)(O)c1coc(S(=O)(=O)NC(=O)Nc2c3c(cc4c2CCC4)CCC3)c1`, the call in [5] was inactive.

A word on the AC50: it is the midpoint of the concentration-response curve, whichever way the signal moves.
